From PubChem BioAssay
KDM5B inh – Primary screen for KDM5B Histone Demethylases FDH-coupled qHTS. Lysine-specific demethylase 5B (Homo sapiens), Q9UGL1. KDM5B demethylase, FDH-coupled NADH fluorescence (FDH is formaldehyde dehydrogenase). Potency, µM (top dose mostly 57.7 µM), actives largely listed as inhibitors. 2.6% of 220,000 active. AID 1347165, 2019; active = well fitted inhibition curve with a large enough effect; note: 0% is about no effect; nearly all actives have a fitted effect of over 70% in size
Target sequence (Q9UGL1 whole entry, looked up): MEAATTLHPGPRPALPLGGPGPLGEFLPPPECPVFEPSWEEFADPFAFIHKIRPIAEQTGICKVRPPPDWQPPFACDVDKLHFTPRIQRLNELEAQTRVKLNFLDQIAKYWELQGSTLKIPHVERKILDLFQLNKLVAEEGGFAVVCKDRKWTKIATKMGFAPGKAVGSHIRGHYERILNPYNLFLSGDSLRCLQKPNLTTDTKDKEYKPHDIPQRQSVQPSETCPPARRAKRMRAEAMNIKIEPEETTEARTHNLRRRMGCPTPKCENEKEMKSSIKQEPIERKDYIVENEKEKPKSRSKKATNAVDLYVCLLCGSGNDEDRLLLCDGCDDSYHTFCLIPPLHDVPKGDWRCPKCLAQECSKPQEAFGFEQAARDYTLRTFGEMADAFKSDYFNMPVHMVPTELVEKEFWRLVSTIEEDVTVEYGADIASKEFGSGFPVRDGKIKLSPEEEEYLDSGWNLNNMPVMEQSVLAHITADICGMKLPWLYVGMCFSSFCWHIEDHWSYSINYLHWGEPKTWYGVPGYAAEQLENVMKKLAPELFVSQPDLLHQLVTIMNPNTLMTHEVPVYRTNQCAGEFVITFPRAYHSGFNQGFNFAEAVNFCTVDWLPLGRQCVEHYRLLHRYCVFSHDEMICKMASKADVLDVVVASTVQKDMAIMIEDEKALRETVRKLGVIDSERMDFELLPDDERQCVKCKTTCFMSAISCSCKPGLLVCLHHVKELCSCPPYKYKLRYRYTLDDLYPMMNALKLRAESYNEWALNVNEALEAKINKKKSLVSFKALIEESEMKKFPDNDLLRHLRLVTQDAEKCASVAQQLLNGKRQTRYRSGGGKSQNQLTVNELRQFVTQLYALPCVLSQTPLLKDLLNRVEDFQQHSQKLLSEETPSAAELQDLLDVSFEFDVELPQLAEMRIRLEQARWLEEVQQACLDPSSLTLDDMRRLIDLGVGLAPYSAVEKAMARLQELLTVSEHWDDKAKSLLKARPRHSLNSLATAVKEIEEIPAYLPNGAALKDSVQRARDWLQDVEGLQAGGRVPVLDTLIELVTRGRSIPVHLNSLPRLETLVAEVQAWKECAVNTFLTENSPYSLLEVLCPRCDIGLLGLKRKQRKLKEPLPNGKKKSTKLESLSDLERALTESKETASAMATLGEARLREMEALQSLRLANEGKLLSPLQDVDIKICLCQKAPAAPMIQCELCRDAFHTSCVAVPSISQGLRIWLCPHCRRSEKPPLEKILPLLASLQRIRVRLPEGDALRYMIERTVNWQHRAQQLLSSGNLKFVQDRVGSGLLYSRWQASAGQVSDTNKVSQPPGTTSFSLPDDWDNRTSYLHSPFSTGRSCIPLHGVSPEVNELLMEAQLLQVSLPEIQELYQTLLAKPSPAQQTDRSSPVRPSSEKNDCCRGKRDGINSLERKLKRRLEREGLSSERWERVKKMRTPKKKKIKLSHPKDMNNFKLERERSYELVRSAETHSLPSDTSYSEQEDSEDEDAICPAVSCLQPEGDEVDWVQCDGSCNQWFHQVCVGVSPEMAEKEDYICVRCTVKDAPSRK
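qHTS format, multiple compound concentrations. Buffer 50 mM HEPES pH 7.5/0.01% Tween-20; 200 nM KDM5BΔAP final; 10 min compound preincubation; substrate-mix levels 12.5 µM peptide, 25 µM α-KG, 0.25 mM NAD⁺; 30 min RT; ΔRFU.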
The depositor's hits bear a star; ! = a repeat was not active; [ ] = dose if it differs, or a comment. This excerpt belongs to a sample that is enriched for hits. Potency is the fitted concentration of half-maximal effect.

Results for CCNc1ncc(C(=O)N[C@H](C2CCNCC2)C2CC(O)C2)cn1 (some centres undefined) ?
KDM5B inh: 28µM*

How did O=C(N[C@H](c1ccccn1)C1CC(O)C1)c1cnc2ccccn2c1=O (some centres undefined) do in these assays?
KDM5B inh: 25µM*

What do the screens show for `CCc1ccc(C2CC(=O)NC3=C2C(=O)CC(c2ccc(OC)cc2)C3)cc1` (centres undefined)?
KDM5B inh: inactive

How did O=C(CSc1ccc2c(c1)OCCCO2)Nc1ccccc1C(=O)c1ccccc1 do in these assays?
KDM5B inh: inactive

What do the screens show for `Cc1ccc(C(=O)N2CC3CC(C2)[C@H]2CCCC(=O)N2C3)cn1` (some centres undefined)?
KDM5B inh: inactive

What do the screens show for `CC(=O)Nc1cccc(-c2cc3c(cn2)CN(Cc2ccccc2)CCN3)c1`?
KDM5B inh: inactive

Results for O=C(COc1ncnc2ccccc12)Nc1cc(Cl)ccc1Cl ?
KDM5B inh: inactive

How did CCC12CN3CC(CC)(CN(C1)C(=O)c1ccccc1C3=O)C2=O do in these assays?
KDM5B inh: inactive

What do the screens show for `Fc1ccccc1-c1noc(-c2ncn3c2COC(c2ccccc2Cl)C3)n1` (centres undefined)?
KDM5B inh: inactive

What do the screens show for `COc1ccccc1-c1cc(C(=O)NCCc2cnc[nH]2)c2c(c1)N(C)CCO2`?
KDM5B inh: 32µM*

What do the screens show for `N#Cc1nc(-c2cccc3ccccc23)oc1NCC(c1cccs1)N1CCOCC1` (centres undefined)?
KDM5B inh: inactive

Results for CC(=O)c1ccc(NC(=O)CN2CCN(c3nc(-c4ccco4)c4c(c3C#N)CCC4)CC2)cc1 ?
KDM5B inh: inactive

How did Cc1ccc(C(=O)NCCc2c[nH]c3ccccc23)cc1C do in these assays?
KDM5B inh: inactive

How did O=C(CCC1CCCC1)Nc1ccc2ccccc2c1 do in these assays?
KDM5B inh: inactive

What do the screens show for `Cc1noc(C)c1-c1cc2cc(CN(C)C)oc2c(NCC(C)C)n1`?
KDM5B inh: inactive

Results for CCCC(CCC)C(=O)NCCc1c[nH]c2ccc(C)cc12 ?
KDM5B inh: inactive

Results for COC(=O)CCCCCCCNS(=O)(=O)c1ccc([N+](=O)[O-])cc1 ?
KDM5B inh: inactive

How did O=C(c1ccccn1)N1CC(CO)C2(CCNCC2)C1 (centres undefined) do in these assays?
KDM5B inh: inactive

What do the screens show for `COc1cccc(-c2cc3c(=O)n(CCNC(=O)Cc4ccccc4C)ccn3n2)c1`?
KDM5B inh: inactive

What do the screens show for `N[C@H]1CN(c2cncc(C(=O)N3CCCCC3)n2)C[C@@H]1C1CC1`?
KDM5B inh: 28µM*

What do the screens show for `COc1cc(F)ccc1-c1cc(-c2cn[nH]c2)c2cncn2c1`?
KDM5B inh: inactive

Results for Cc1cccc(-c2ocnc2C(=O)Nc2ccc3c(c2)OCCO3)c1 ?
KDM5B inh: inactive

What do the screens show for `Cn1c(CSc2ccccc2)nc2c1c(=O)[nH]c(=O)n2C`?
KDM5B inh: inactive

How did Cc1ccc(C(=O)N2C[C@H](c3nc(-c4ccccc4)no3)[C@@H](C)C2)cn1 do in these assays?
KDM5B inh: inactive

Results for COc1ccc(-c2csc(-c3c(C)c(C)nn(C)c3=O)n2)cc1OC ?
KDM5B inh: inactive

What do the screens show for `COc1ccc(NS(=O)(=O)c2ccc3c(c2)OCCCO3)cn1`?
KDM5B inh: inactive

Results for Cn1ccnc1-c1cn(CC2(c3ccccc3F)CCCC2)nn1 ?
KDM5B inh: inactive

How did CC(C)CCNC(=O)c1cnc2c(c1)N(C(=O)Cc1cn(C)c3ccccc13)CCC2 do in these assays?
KDM5B inh: inactive

Results for NCc1ccccc1OC(F)(F)F ?
KDM5B inh: inactive

How did COc1cccc(-c2ccc(CN3CCCC(c4nc5ccc(C)cc5c(=O)[nH]4)C3)cc2)c1 (centres undefined) do in these assays?
KDM5B inh: 35µM*!

What do the screens show for `O=C1CCC(C(=O)OC2CCOC2=O)=NN1` (centres undefined)?
KDM5B inh: inactive

How did CCc1nc(N2CCOCC2)ncc1C(=O)O do in these assays?
KDM5B inh: 25µM*

How did CCc1ccccc1/C=C/C(=O)O do in these assays?
KDM5B inh: inactive

Results for Cc1cc2ccccc2n1CC(=O)NCC(=O)N1CCCC1 ?
KDM5B inh: inactive

Results for Clc1cnccc1CN1CCNc2cc(-c3ccccc3)ncc2C1 ?
KDM5B inh: inactive

What do the screens show for `O=C(OCc1ccccc1Cl)c1cccc(O)c1`?
KDM5B inh: inactive

How did CCN1CCC(N(Cc2ccc3c(c2)OCO3)C(=O)Nc2ccc(OC)cc2OC)CC1 do in these assays?
KDM5B inh: inactive

How did O=C(c1cccc(F)c1)N1CC(Oc2cccc(-c3nc(-c4ccccc4)no3)c2)C1 do in these assays?
KDM5B inh: inactive

How did C=CCNc1nnc(SCc2ncc(-c3ccccc3)o2)s1 do in these assays?
KDM5B inh: inactive

What do the screens show for `O=C(NCCc1ccc(Cl)cc1)c1[nH]c2ccccc2c1Cl`?
KDM5B inh: inactive

What do the screens show for `Cc1ccc(-c2nc(C3CC(=O)N(c4ccc(F)c(Cl)c4)C3)no2)cc1` (centres undefined)?
KDM5B inh: inactive

What do the screens show for `c1cc2nncn2nc1NC1CCCCC1`?
KDM5B inh: inactive

How did COC(=O)CNC(=O)c1nc(-c2ccccc2OC)c2ccccn12 do in these assays?
KDM5B inh: 89µM*

Results for CN(CC(=O)Nc1ccc2c(c1)OCO2)Cc1cccs1 ?
KDM5B inh: inactive

How did Cn1c(=O)n(C)c2cc(NC(=O)CN3C(=O)COc4ccc(C(C)(C)C)cc43)ccc21 do in these assays?
KDM5B inh: inactive

Results for COc1ccc(CC2CCN(C(=O)c3c(C)noc3-c3ccc4c(c3)OCO4)CC2)cc1 ?
KDM5B inh: 20µM*

What do the screens show for `COc1ccc(C2Cn3nnc(-c4noc(-c5cc(F)ccc5Cl)n4)c3CO2)cc1` (centres undefined)?
KDM5B inh: inactive

How did Cc1oc(-c2ccccc2)nc1CC(=O)NCCc1ccccc1 do in these assays?
KDM5B inh: inactive

What do the screens show for `O=C(O)c1ccc2c(c1)n(Cc1ccc(F)cc1)c(=O)c1ccnn12`?
KDM5B inh: 20µM*

Results for C=CCNC(=O)C1CC(=O)N(c2n[nH]c3cccc(F)c23)C1 (centres undefined) ?
KDM5B inh: inactive

What do the screens show for `Cc1cc(F)ccc1OC1CN(Cc2ccccc2)C1`?
KDM5B inh: inactive

What do the screens show for `CCCCc1ccc(C(=O)COC(=O)c2cc(S(C)(=O)=O)ccc2C)cc1`?
KDM5B inh: inactive

How did CCOc1ccc(-c2cc3c(=O)n(CC(=O)Nc4c(C)cccc4C)ccn3n2)cc1 do in these assays?
KDM5B inh: inactive

How did CCc1ccccc1NC(=O)c1cc(S(=O)(=O)NC2CC2)ccc1C do in these assays?
KDM5B inh: inactive

Results for CC1(C)Cc2cc(C(=O)NC3CC3)ccc2C1(C)c1ccc(C(=O)NC2CC2)cc1 (centres undefined) ?
KDM5B inh: inactive

Results for CSc1ccc(C2c3[nH]c4ccccc4c3CCN2C(=O)CCc2ccccc2)cc1 (centres undefined) ?
KDM5B inh: inactive

What do the screens show for `Cc1nc(C)c(C(=O)N2CCC(N3CC4CC(C3)[C@H]3CCCC(=O)N3C4)CC2)s1` (some centres undefined)?
KDM5B inh: 16µM*
